A number with no mark means an inactive call. For some of these results: Measured potencies and affinities stand elsewhere. Active and inactive are the calls of the source. Unless noted, the rule behind the calls is not given here.
Experiments:
[1] = antimalarial activity against Dd2 strain (AID 2302;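 active = growth inhibition above 50% at the single 2 µM test dose, taken to imply half-maximal potency below 2 µM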;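 note: 0% = DMSO untreated growth and 100% = chloroquine plus artemisinin killed control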); settings: P. falciparum Dd2 in RBCs, LDH growth readout, 72 h; at 2 µM; active compounds read high
[2] = HepG2 cytotoxicity, primary screen, cytotoxicity control for P. falciparum antimalarial project, cell-based, ATP luminescence (AID 2303;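 active = inhibition above 50%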;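 note: 0% = DMSO wells and 100% = digitonin-killed cells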); settings: HepG2 viability, 24-48 h, at 10 µM, active compounds read high
[3] = molecular target: L-lactate dehydrogenase (Plasmodium falciparum (isolate CDC / Honduras)) (UniProt Q27743); experiment: PfLDH activity inhibition – cell lysate, 3D7 strain, counter-screen for P. falciparum growth inhibition project (AID 2304);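 note: 0% = vehicle and 100% = reference inhibitor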; settings: P. falciparum 3D7 crude extract, LDH APAD/NBT absorbance; at 2 µM; active compounds read high
[4] = inhibition of 3D7 malaria parasite growth – strain 3D7 (AID 2306);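 note: 0% = DMSO wells and 100% = chloroquine plus artemisinin control wells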; settings: P. falciparum 3D7 erythrocytic growth, LDH absorbance, 72 h; at 2 µM; active compounds read high
[5] = molecular target: Calcium-dependent protein kinase 1 (Plasmodium falciparum (isolate 3D7)) (UniProt P62344); experiment: PfCDPK1 kinase inhibitors, biochemical, TCAMS library (AID 1159585; cut-off not given, nearly all actives have IC50 up to about 0.98 µM;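 note: inhibitors leave more ATP so luminescence rises with inhibition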); settings: recombinant PfCDPK1, Kinase-Glo ATP depletion luminescence
[6] = molecular target: Plasmodium falciparum protein kinase 6 (PK6, PF3D7_1337100) (UniProt Q8IDW1); experiment: PfPK6 kinase inhibitors, biochemical, TCAMS library (AID 1159586); settings: recombinant PfPK6, Kinase-Glo ATP depletion luminescence
[7] = molecular target: Protein kinase 7 (PK7), Plasmodium falciparum 3D7 (PF3D7_0213400) (UniProt Q7YTF7); experiment: inhibition of Plasmodium PK7 catalytic activity – biochemical, TCAMS antimalarial set, Kinase-Glo luminescence (AID 1159587); settings: recombinant PfPK7, Kinase-Glo ATP depletion luminescence
[8] = molecular target: Calcium-dependent protein kinase 4 (Plasmodium falciparum (isolate 3D7)) (UniProt Q8IBS5); experiment: PfCDPK4 kinase inhibitors, biochemical, TCAMS library (AID 1159588; cut-off not given, nearly all actives have IC50 up to about 0.91 µM); settings: recombinant PfCDPK4, Kinase-Glo ATP depletion luminescence
Calcium-dependent protein kinase 4 (Plasmodium falciparum (isolate 3D7)), sequence (Q8IBS5 whole entry, looked up): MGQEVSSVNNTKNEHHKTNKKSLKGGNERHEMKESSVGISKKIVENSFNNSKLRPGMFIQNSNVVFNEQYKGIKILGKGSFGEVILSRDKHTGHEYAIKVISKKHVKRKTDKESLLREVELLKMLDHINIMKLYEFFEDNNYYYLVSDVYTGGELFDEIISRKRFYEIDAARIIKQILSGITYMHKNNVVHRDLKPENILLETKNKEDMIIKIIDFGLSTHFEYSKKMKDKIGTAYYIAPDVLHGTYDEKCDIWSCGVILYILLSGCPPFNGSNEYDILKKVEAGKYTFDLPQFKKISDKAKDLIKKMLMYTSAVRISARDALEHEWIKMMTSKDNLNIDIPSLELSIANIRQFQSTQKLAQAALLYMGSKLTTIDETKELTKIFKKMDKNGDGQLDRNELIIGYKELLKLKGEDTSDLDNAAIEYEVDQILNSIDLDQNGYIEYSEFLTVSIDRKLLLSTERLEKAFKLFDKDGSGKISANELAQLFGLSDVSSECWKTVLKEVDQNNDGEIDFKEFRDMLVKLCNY

L-lactate dehydrogenase (Plasmodium falciparum (isolate CDC / Honduras)), sequence (Q27743 whole entry, looked up): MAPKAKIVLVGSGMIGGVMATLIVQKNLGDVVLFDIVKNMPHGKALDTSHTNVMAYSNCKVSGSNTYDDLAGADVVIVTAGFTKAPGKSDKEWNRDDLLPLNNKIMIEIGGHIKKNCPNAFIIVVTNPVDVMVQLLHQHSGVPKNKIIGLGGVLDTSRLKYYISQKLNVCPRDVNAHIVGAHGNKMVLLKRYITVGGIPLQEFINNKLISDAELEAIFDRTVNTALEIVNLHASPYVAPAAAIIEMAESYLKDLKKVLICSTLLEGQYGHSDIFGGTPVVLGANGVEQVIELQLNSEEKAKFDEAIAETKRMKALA
Plasmodium falciparum protein kinase 6 (PK6, PF3D7_1337100), sequence (Q8IDW1 1-305): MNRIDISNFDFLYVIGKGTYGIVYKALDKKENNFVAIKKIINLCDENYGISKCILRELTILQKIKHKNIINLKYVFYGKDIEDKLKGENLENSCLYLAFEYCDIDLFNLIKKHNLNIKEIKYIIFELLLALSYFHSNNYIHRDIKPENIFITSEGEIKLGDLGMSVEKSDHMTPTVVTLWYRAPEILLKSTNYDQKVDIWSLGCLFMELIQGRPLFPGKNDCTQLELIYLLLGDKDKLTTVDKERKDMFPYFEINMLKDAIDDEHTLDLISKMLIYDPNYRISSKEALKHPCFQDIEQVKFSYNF
Calcium-dependent protein kinase 1 (Plasmodium falciparum (isolate 3D7)), sequence (P62344 whole entry, looked up): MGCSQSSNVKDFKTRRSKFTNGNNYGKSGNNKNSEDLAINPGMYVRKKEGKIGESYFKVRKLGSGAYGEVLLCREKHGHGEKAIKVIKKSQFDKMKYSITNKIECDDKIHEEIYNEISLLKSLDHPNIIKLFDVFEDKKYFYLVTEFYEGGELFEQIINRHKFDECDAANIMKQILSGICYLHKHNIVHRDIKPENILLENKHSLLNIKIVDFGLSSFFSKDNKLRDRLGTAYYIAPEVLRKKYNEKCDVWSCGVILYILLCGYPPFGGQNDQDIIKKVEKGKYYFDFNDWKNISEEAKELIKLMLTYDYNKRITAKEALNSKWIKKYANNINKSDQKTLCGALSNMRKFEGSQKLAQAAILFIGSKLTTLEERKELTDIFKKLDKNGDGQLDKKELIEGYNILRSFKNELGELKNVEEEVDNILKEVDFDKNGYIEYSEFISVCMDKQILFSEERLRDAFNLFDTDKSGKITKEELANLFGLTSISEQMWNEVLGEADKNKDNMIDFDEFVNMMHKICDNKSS
Protein kinase 7 (PK7), Plasmodium falciparum 3D7 (PF3D7_0213400), sequence (Q7YTF7 1-343): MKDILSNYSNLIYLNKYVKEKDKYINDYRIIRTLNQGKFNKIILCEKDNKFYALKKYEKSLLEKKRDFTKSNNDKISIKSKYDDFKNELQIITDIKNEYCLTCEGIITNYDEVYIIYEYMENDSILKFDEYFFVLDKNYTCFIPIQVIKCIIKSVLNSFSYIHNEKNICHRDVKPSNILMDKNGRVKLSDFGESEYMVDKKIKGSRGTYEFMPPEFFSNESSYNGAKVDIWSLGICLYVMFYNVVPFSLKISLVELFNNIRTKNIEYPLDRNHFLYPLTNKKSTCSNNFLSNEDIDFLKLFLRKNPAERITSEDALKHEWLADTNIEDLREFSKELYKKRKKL

Row | SMILES | growth inhibition [1] | inhibition [2] | inhibition [3] [%] | growth inhibition [4] | outcome [5] | outcome [6] | outcome [7] | outcome [8]
1 | CC(C)(C)c1ccc(CN2CCC(NC(=O)c3cc(-c4cccc(C(F)(F)F)c4)cs3)C2)cc1 (stereo not given) | 85% (active) | 24% | -1 | 98% (active) | inactive | inactive | inactive | inactive
2 | O[C@@H](c1ccccc1)[C@@H]1CN(CCc2ccccc2)CC[C@@]1(O)c1ccccc1 | 92% (active) | -2% | -2 | 97% (active) | inactive | inactive | inactive | inactive
3 | O=C(/C=C/c1ccc(Cl)c(Cl)c1)NCC[C@@H]1C[C@H]1CCN1CCC(c2c[nH]c3ccccc23)CC1 | 22% | 98% (active) | -8 | 96% (active) | inactive | inactive | inactive | inactive
4 | Cc1cc(N2CCCC2)nc(Nc2ccc(NC(=O)C(C)(C)C)cc2)n1 | 15% | 24% | 2 | 95% (active) | inactive | inactive | inactive | inactive
5 | c1ccc(CNc2nc(NCCN3CCCCC3)nc3ccccc23)cc1 | 8% | 19% | -11 | 87% (active) | inactive | inactive | inactive | inactive
6 | CCn1c(CN2CCC(C)CC2)nc2cc(NC(=O)c3cccs3)ccc21 | 95% (active) | 40% | 1 | 91% (active) | inactive | inactive | inactive | inactive
7 | CCCOc1cc(NC(=O)Nc2ccnc3ccccc23)cc(OCCC)c1 | 98% (active) | 6% | -1 | 102% (active) | inactive | inactive | inactive | inactive
8 | O=C(c1ccc(-c2ccccn2)s1)N1CCc2cc3nccc(N4CCN5CCC[C@H]5C4)c3cc21 | 49% | -15% | -4 | 96% (active) | inactive | inactive | inactive | inactive
9 | O=C(Nc1ccc(F)cc1)c1nc2ccccc2nc1Cl | 62% (active) | 44% | -1 | 80% (active) | inactive | inactive | inactive | inactive
10 | COc1ccc(OCC(=O)Nc2nc(-c3ccc(OC)cc3)c(C)s2)cc1 | 87% (active) | -3% | -6 | 100% (active) | inactive | inactive | inactive | inactive
11 | Cc1cc(-c2ccc3c(c2)CCN(CCC2CCC(NC(=O)/C=C/c4cccc(F)c4)CC2)CC3)on1 (stereo not given) | 19% | 23% | -10 | 95% (active) | inactive | inactive | inactive | inactive
12 | CN(CCN1CCC(c2c[nH]c3ccccc23)CC1)C(=O)OCCCCCNC(=O)/C=C/c1ccc(Cl)c(Cl)c1 | 44% | 39% | -4 | 95% (active) | inactive | inactive | inactive | inactive
13 | Cc1[nH]c(C)c(-c2ccc(OCc3ccccc3)cc2)c(=O)c1Br | 96% (active) | 19% | -2 | 97% (active) | inactive | inactive | inactive | inactive
14 | CC(=O)Oc1c(C2CCN(CCCCNC(=O)c3ccc(-c4ccc(C#N)cc4)cc3)CC2)ccc2c1CCCC2 | 52% (active) | 21% | 3 | 88% (active) | inactive | inactive | inactive | inactive
15 | CC1CCc2c(C(=O)N3CCc4ccccc4C3)csc2C1 (stereo not given) | 75% (active) | 9% | -3 | 99% (active) | inactive | inactive | inactive | inactive
16 | O=C(Nc1cccc([N+](=O)[O-])c1)N(Cc1ccc(Cl)c(Cl)c1)C1CCNCC1 | -2% | 17% | -2 | 99% (active) | inactive | inactive | inactive | inactive
17 | COc1cc(Nc2nccc(NCC(O)c3ccc(C(F)(F)F)cc3)n2)cc(OC)c1OC (stereo not given) | 14% | 45% | -2 | 91% (active) | inactive | inactive | inactive | inactive
18 | CCCC(C)Nc1nc(C)cc(NCCC(=O)Nc2ccccc2)n1 (stereo not given) | 11% | 12% | -4 | 96% (active) | inactive | inactive | inactive | inactive
19 | Nc1ccnc2ccc(OCCCCCCc3ccccc3)cc12 | 99% (active) | 96% (active) | 1 | 100% (active) | inactive | inactive | inactive | inactive
20 | CC1(C)N=C(N)N=C(N)N1OCCCc1cc(Cl)c(Cl)cc1Cl | 96% (active) | 55% (active) | 2 | 95% (active) | inactive | inactive | inactive | inactive

Source: PubChem BioAssay
